{"source": "PubChem BioAssay (NCI)", "note": "“And” between values parts separate entries of the source, which are not always exact repeats. Equal values may be shown once. Compounds without any hit were thinned out: in the full panel of roughly 83,000, 20% have a hit.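 The endpoint reported here, percent growth, reads 100 for growth as untreated, 0 for no net growth and -100 for all cells dead.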 The source made the active and inactive calls. Rule for the calls: active = growth percent below 10; inactive = the rest."}
{"test_system": "OVCAR-3 ovarian", "assay": "NCI-60 one-dose screen, 48 h (100 = growth as untreated, 0 = no growth, -100 = all killed)", "settings": "10 µM unless noted"}
{"smiles": "N#CC(C#N)=Cc1cccc(F)c1", "growth": "109% (inactive)"}
{"smiles": "CN(C)c1ccc(C=C2C(=O)NC(=O)NC2=O)cc1", "growth": "95.8% (inactive)"}
{"smiles": "[N-]=[N+]=CC(=O)CCC(=O)C=[N+]=[N-]", "growth": "103% (inactive)"}
{"smiles": "CC1=C2[C@H]3OC(=O)[C@@H](C)[C@@H]3CC[C@@]2(C)C=CC1=O", "growth": "129% (inactive)"}
{"smiles": "O=[N+]([O-])c1ccc2scc3c4ccccc4nc-3c2c1", "growth": "-99% (active)"}
{"smiles": "Cc1cc(NC(=O)NCCCOc2ccc(N3C(N)=NC(N)=NC3(C)C)cc2Cl)ccc1S(=O)(=O)F", "growth": "24.2% (inactive)"}
{"smiles": "Nc1c(Cl)c(Cl)nc(C(=O)O)c1Cl", "growth": "107% (inactive)"}
{"smiles": "Cn1cc(C(=O)C[n+]2ccccc2)c2ccccc21", "growth": "109% (inactive)"}
{"smiles": "C[C@]12CCC(=O)C[C@@H]1CC[C@@H]1[C@@H]2CC[C@]2(C)[C@@H](OC(=O)N(CCCl)N=O)CC[C@@H]12", "growth": "49.5% (inactive)"}
{"smiles": "NC1CN2CCC1CC2", "note": "(stereo not drawn)", "growth": "105% (inactive)"}
{"smiles": "O=C(O)C1C(C(=O)O)C2(Cl)C(Cl)=C(Cl)C1(Cl)C2(Cl)Cl", "note": "(stereo not drawn)", "growth": "99.8% (inactive) and 112% (inactive)"}
{"smiles": "O=C1NC(=O)C(=C/C=C/c2ccccc2)C(=O)N1", "growth": "11.8% (inactive)"}
{"smiles": "c1ccc(CCN2CCCCC2)nc1", "growth": "111% (inactive)"}
{"smiles": "Cc1cc(Br)c([N+](=O)[O-])cc1[N+](=O)[O-]", "growth": "103% (inactive)"}
{"smiles": "C[C@]12CC[C@@H](OC(=O)N(CCCl)N=O)C[C@@H]1CC[C@@H]1[C@@H]2CC[C@]2(C)C(=O)CC[C@@H]12", "growth": "64.1% (inactive)"}
{"smiles": "CCOC(=O)C1C(C=C(C)C)C1(C)C", "note": "(stereo not drawn)", "growth": "103% (inactive)"}
{"smiles": "N[C@@H](CCC(=O)CCl)C(=O)O", "growth": "110% [20 µM] (inactive)"}
{"smiles": "Oc1ccc(O)c(Cl)c1", "growth": "79.6% (inactive) and 97.8% (inactive)"}
{"smiles": "CC(C)c1cccc(C(C)C)c1O", "growth": "112% (inactive) and 101% (inactive)"}
{"smiles": "N#CC(C#N)=C(C#N)C#N", "growth": "107% (inactive)"}
{"smiles": "CC(C)CCC1C(=O)NC(=O)NC1=O", "growth": "101% (inactive)"}
{"smiles": "COc1ccc(N)cc1N", "growth": "120% (inactive)"}
{"smiles": "CC1OC(=O)C(C(C)C)NC(=O)C(C(C)C)OC(=O)C(C(C)C)NC(=O)C(C)OC(=O)C(C(C)C)NC(=O)C(C(C)C)OC(=O)C(C(C)C)NC(=O)C(C)OC(=O)C(C(C)C)NC(=O)C(C(C)C)OC(=O)C(C(C)C)NC1=O", "note": "(stereo not drawn)", "growth": "-18.9% (active)"}
{"smiles": "C[C@H](O)CCC(=O)c1ccoc1", "growth": "109% (inactive)"}
{"smiles": "CCCCCCCCCCCCCCCCCC1OCC(COC(=O)O[C@@H](C(=O)O[C@H]2C[C@@]3(O)[C@@H](OC(=O)c4ccccc4)[C@@H]4[C@]5(OC(C)=O)CO[C@@H]5C[C@H](O)[C@@]4(C)C(=O)[C@H](OC(C)=O)C(=C2C)C3(C)C)[C@@H](NC(=O)c2ccccc2)c2ccccc2)O1", "note": "(stereo partly drawn)", "growth": "15.7% (inactive)"}
{"smiles": "O=c1[nH]c(=O)[nH]c(=O)[nH]1", "growth": "119% (inactive)"}
{"smiles": "O=CC1(c2ccccc2)CCN(Cc2ccccc2)CC1", "growth": "105% (inactive)"}
{"smiles": "CC(=O)c1cccc(S(=O)(=O)F)c1", "growth": "117% (inactive)"}
{"smiles": "CC(=O)Nc1nc2c(s1)C1=CC[C@H]3[C@@H]4CC[C@H](OC(C)=O)[C@@]4(C)CC[C@@H]3[C@@]1(C)CC2", "growth": "20.1% (inactive)"}
{"smiles": "CC1=CC(=O)CCC12CCOC2=O", "note": "(stereo not drawn)", "growth": "106% (inactive)"}
{"smiles": "CCC1CCC(=O)O1", "note": "(stereo not drawn)", "growth": "108% (inactive) and 110% (inactive)"}
{"smiles": "CN(C)C(=S)SSC(=S)N(C)C", "growth": "88.5% (inactive) and 112% (inactive)"}
{"smiles": "ClC1OC(Cl)(Cl)C(Cl)(Cl)OC1(Cl)Cl", "note": "(stereo not drawn)", "growth": "110% (inactive)"}
{"smiles": "COc1ccc(N)cc1OC", "growth": "108% (inactive)"}
{"test_system": "HS 578T breast", "assay": "NCI-60 one-dose screen, 48 h (100 = growth as untreated, 0 = no growth, -100 = all killed)", "settings": "10 µM unless noted"}
{"smiles": "CN(C)c1ccc(C=C2C(=O)NC(=O)NC2=O)cc1", "growth": "91.7% (inactive)"}
{"smiles": "[N-]=[N+]=CC(=O)CCC(=O)C=[N+]=[N-]", "growth": "95.3% (inactive)"}
{"smiles": "CC1=C2[C@H]3OC(=O)[C@@H](C)[C@@H]3CC[C@@]2(C)C=CC1=O", "growth": "108% (inactive)"}
{"smiles": "O=[N+]([O-])c1ccc2scc3c4ccccc4nc-3c2c1", "growth": "-2.07% (active)"}
{"smiles": "Cc1cc(NC(=O)NCCCOc2ccc(N3C(N)=NC(N)=NC3(C)C)cc2Cl)ccc1S(=O)(=O)F", "growth": "60.3% (inactive)"}
{"smiles": "Nc1c(Cl)c(Cl)nc(C(=O)O)c1Cl", "growth": "104% (inactive)"}
{"smiles": "Cn1cc(C(=O)C[n+]2ccccc2)c2ccccc21", "growth": "96.8% (inactive)"}
{"smiles": "C[C@]12CCC(=O)C[C@@H]1CC[C@@H]1[C@@H]2CC[C@]2(C)[C@@H](OC(=O)N(CCCl)N=O)CC[C@@H]12", "growth": "35.7% (inactive)"}
{"smiles": "NC1CN2CCC1CC2", "note": "(stereo not drawn)", "growth": "101% (inactive)"}
{"smiles": "O=C1NC(=O)C(=C/C=C/c2ccccc2)C(=O)N1", "growth": "39.4% (inactive)"}
{"smiles": "c1ccc(CCN2CCCCC2)nc1", "growth": "109% (inactive)"}
{"smiles": "O=[N+]([O-])c1cc(Br)c(O)c(Br)c1", "growth": "109% (inactive)"}
{"smiles": "Cc1cc(Br)c([N+](=O)[O-])cc1[N+](=O)[O-]", "growth": "105% (inactive)"}
{"smiles": "C[C@]12CC[C@@H](OC(=O)N(CCCl)N=O)C[C@@H]1CC[C@@H]1[C@@H]2CC[C@]2(C)C(=O)CC[C@@H]12", "growth": "81.6% (inactive)"}
{"smiles": "CCOC(=O)C1C(C=C(C)C)C1(C)C", "note": "(stereo not drawn)", "growth": "115% (inactive)"}
{"smiles": "N[C@@H](CCC(=O)CCl)C(=O)O", "growth": "109% [20 µM] (inactive)"}
{"smiles": "CC(C)c1cccc(C(C)C)c1O", "growth": "105% (inactive) and 94.9% (inactive)"}
{"smiles": "N#CC(C#N)=C(C#N)C#N", "growth": "103% (inactive)"}
{"smiles": "CC(C)CCC1C(=O)NC(=O)NC1=O", "growth": "96.6% (inactive)"}
{"smiles": "COc1ccc(N)cc1N", "growth": "108% (inactive)"}
{"smiles": "CC1OC(=O)C(C(C)C)NC(=O)C(C(C)C)OC(=O)C(C(C)C)NC(=O)C(C)OC(=O)C(C(C)C)NC(=O)C(C(C)C)OC(=O)C(C(C)C)NC(=O)C(C)OC(=O)C(C(C)C)NC(=O)C(C(C)C)OC(=O)C(C(C)C)NC1=O", "note": "(stereo not drawn)", "growth": "-63.9% (active)"}
{"smiles": "C[C@H](O)CCC(=O)c1ccoc1", "growth": "97.1% (inactive)"}
{"smiles": "CCCCCCCCCCCCCCCCCC1OCC(COC(=O)O[C@@H](C(=O)O[C@H]2C[C@@]3(O)[C@@H](OC(=O)c4ccccc4)[C@@H]4[C@]5(OC(C)=O)CO[C@@H]5C[C@H](O)[C@@]4(C)C(=O)[C@H](OC(C)=O)C(=C2C)C3(C)C)[C@@H](NC(=O)c2ccccc2)c2ccccc2)O1", "note": "(stereo partly drawn)", "growth": "28.9% (inactive)"}
{"smiles": "O=c1[nH]c(=O)[nH]c(=O)[nH]1", "growth": "95.7% (inactive)"}
{"smiles": "CC(=O)c1cccc(S(=O)(=O)F)c1", "growth": "96.4% (inactive)"}
{"smiles": "CC(=O)Nc1nc2c(s1)C1=CC[C@H]3[C@@H]4CC[C@H](OC(C)=O)[C@@]4(C)CC[C@@H]3[C@@]1(C)CC2", "growth": "39% (inactive)"}
{"smiles": "CC1=CC(=O)CCC12CCOC2=O", "note": "(stereo not drawn)", "growth": "88.4% (inactive)"}
{"smiles": "ClC1OC(Cl)(Cl)C(Cl)(Cl)OC1(Cl)Cl", "note": "(stereo not drawn)", "growth": "135% (inactive)"}
{"smiles": "COc1ccc(N)cc1OC", "growth": "116% (inactive)"}
